# Source: ChEMBL document CHEMBL4888484, “Replenishing the malaria drug discovery pipeline: Screening and hit evaluation of the MMV Hit Generation Library 1 (HGL1) against asexual blood stage Plasmodium falciparum ,using a nano luciferase reporter read-out” (2022)
# Hit rate of the full screen: of about 4,800 compounds, about 410 (8.5%) showed an effect of 50% or more. This excerpt belongs to a sample that is enriched for strong results.
# Tested on: Plasmodium falciparum
# Test: Confirmatory screen in NF54 pLDH assay, in single point, at 2uM, 72h
# Type: functional, Erythrocyte
# Conditions: timepoint 72 hour
row,SMILES,% Inhibition [%]
1,CC(CNc1ccccn1)N1CCOCC1C (centres undefined),0
2,O=S(=O)(c1cccc(Cl)c1)N1CCc2nc(N3CCCCC3)nc(Oc3ccccc3)c2C1,78
3,CCc1nnc2ccc(S(=O)(=O)N(CC#N)c3ccccc3)cn12,-16
4,O=C(N[C@@H](N1CCCCC1)C(Cl)(Cl)Cl)c1ccc(Cl)cc1,0
5,COc1ccc(CCc2nc(NC(=O)c3[nH]nc4c3CCC4)n[nH]2)cc1,-15
6,COc1ccc(N2CCN(Cc3cc(-c4ccc(Cl)cc4)no3)CC2)cc1,-19
7,CC1=CC(=[N+](CCO)CCO)C=C/C1=C(\c1ccc(N(CCO)CCO)cc1C)c1ccccc1Cl,87
8,COc1ccc(-c2nnc(COc3ccc(-c4ccccc4)cc3)s2)cc1,-10
9,Nc1c(-c2ccc(F)cc2)nsc1C(=O)NC1CCN(Cc2ccccc2)CC1,8
10,Cn1cc(CN2CCC(C(=O)NCCCN3CCCCC3)CC2)c2cc(Cl)ccc21,-8
11,C[C@H](C(=O)Nc1ccc(F)cc1Cn1ccsc1=O)C1CC1,-14
12,O=C(C1CC1c1ccccc1)N(c1ccc(F)cn1)C1CCOCC1 (centres undefined),7
13,Cc1nn(-c2ccccc2)c2c1[C@@H](c1ccc(C(F)(F)F)cc1)N(c1ccccc1)C(=O)N2,9
14,Cc1cc(C)c(NC(=O)CN(C)C(=O)NCc2ccco2)c(C)c1,-8
15,CCc1ccc(C(=O)N2CC[C@H](CC(=O)NCc3ccccc3)C2)cc1,10
16,Cc1ccc([C@@H]2C=C(C(=O)O)Nc3c(C(N)=O)nnn32)cc1,-12
17,COc1cc(-c2nc3ccccc3s2)ccc1OCc1cccc2ccccc12,0
18,Brc1cc(Br)c2nc(-c3cnccn3)ccc2c1,14
19,CCc1ccc(NC(=O)[C@@H]2CCn3c(C(=O)c4ccccc4)ccc32)cc1,6
20,COc1nc(-c2cccc(C(=O)NCC3CCOCC3)c2)ncc1F,80
21,O=C(N[C@@H](N1CCCCCC1)C(Cl)(Cl)Cl)c1cccc(Cl)c1,-20
22,Cc1cccc(C)c1OCC(=O)Nc1ccc(-c2nc3cc4ccccc4cc3[nH]2)cc1,18
23,C[C@H](Nc1ccc(N2CCOCC2)nc1)c1cccc(CO)c1,11
24,Brc1ccc(Oc2ncc(CN3CCOCC3)s2)cc1,7
25,O=C(Nc1ccn(-c2ccccc2)n1)N1CC2CCC(O)CC2C1 (centres undefined),-3

row,SMILES,% Inhibition [%]
1,COc1ccc(S(=O)(=O)N(c2onc(C)c2Cl)S(=O)(=O)c2ccc(OC)c(OC)c2)cc1OC,4
2,COc1cc(OC)cc(C(=O)Nc2ccc3nc(N4CCC(C)CC4)cc(C)c3c2)c1,40
3,Cc1ccc(S(=O)(=O)c2c(C)cc(-c3ccccc3)nc2N2CCOCC2)cc1,12
4,CCN(CC)C(=O)c1cc(C)n(-c2ccc3c(c2)OCCO3)c1C,-3
5,CCCN1CCC(NCc2ccc(-c3cccc(Cl)c3Cl)o2)CC1,98
6,Cc1cc(C)n(-c2ccc(N3CC4CCC3C4)nc2)n1 (centres undefined),-2
7,c1cc(CN2CCN(C3CCCCCC3)CC2)ccn1,-17
8,Cc1ccc(-n2nc(C)cc2NC(=O)CN2CCCN(c3ccc(C(F)(F)F)cn3)CC2)cc1,9
9,O=C(c1ccccc1)n1c(=O)n(C(=O)c2ccccc2)c2ccccc21,7
10,COc1ccc(-n2nc(C(=O)N3CCN(c4ncccn4)CC3)c(=O)cc2OC)cc1,-29
11,CCc1cc(C(=O)N2CCCCCC2)c2c(C3CC3)nn(-c3ccc(F)cc3)c2n1,5
12,O=C(NCC1CC1)c1cn[nH]c1-c1ccccc1,1
13,CCC(C(=O)Nc1ccc2c(c1)CN(CCc1ccc(OC)c(OC)c1)C(=O)C(C)O2)c1ccccc1 (centres undefined),100
14,Clc1ccccc1COc1ccc(CNC2CCCCC2)cc1,7
15,CC(C)c1cc(=O)[nH]c(-n2nc(C3CC3)cc2NC(=O)Cc2ccc(Cl)cc2)n1,67
16,CCc1ccc(NC(=O)[C@H](C)N2CCC(NS(=O)(=O)c3cccs3)CC2)cc1,77
17,CN1CCC(N2CCC(CN(Cc3ccncc3)Cc3c(F)cccc3Cl)CC2)CC1,99
18,COc1ccc(NC(=O)CN2N=C(C(=O)Nc3ccc(F)cc3)CCC2=O)cc1,-1
19,Cc1cnc(CC[C@H]2CCCN2C(=O)CCn2ccnc2)n1C,7
20,CCc1cccc(NC(=O)N2CCC3(CC2)C(=O)N(CC(=O)Nc2ccc(F)cc2)CN3c2ccccc2)c1,30
21,CCC(CC)C(=O)Nc1cc(C2CC2)nn1-c1nc(-c2ccccc2)cc(=O)[nH]1,45
22,Cn1nccc1/C=C1\CC2C3CCc4cc(O)ccc4C3CCC2(C)C1O (centres undefined),47
23,O=C(Nc1ccccc1-c1nnc[nH]1)c1ccc(F)c(Cl)c1,2
24,N[C@H]1C[C@@H](c2cc(N3CCN(C4CCCCC4)CC3)nc(N3CCCC3)n2)C1,50
25,CCOc1ncc(Br)cc1C(=O)O,-19

row,SMILES,% Inhibition [%]
1,CCc1ccc2ncc(C(=O)c3ccc(Cl)cc3)c(O)c2c1,1
2,C[C@H](NC(=O)CC1(C)CCCCC1)c1cnn(C)c1,-5
3,OCCNCc1ccc(Cl)cc1Cl,6
4,CC1(C)CCC(Nc2ccc(C(N)=O)nn2)CC1,92
5,Cc1cccnc1NC(=O)OC(C)(C)C,10
6,CCCC1(CNC(=O)Nc2nc(CS(C)(=O)=O)no2)CC1,6
7,Cc1cc(=O)[nH]c(N2CCCCCC2)n1,8
8,O=C(CCC(=O)Nc1cccnc1)NCc1ccc2c(c1)OCO2,6
9,Cc1c(C)n(CC(O)CNC(C)c2ccccc2)c2c(Cl)cccc12 (centres undefined),73
10,Cc1cccc(CNC(=O)NC2CCOC2c2ccc(Cl)cc2)n1 (centres undefined),-15
11,O=C(Nc1cc(NC(=O)c2ccc(F)cc2)cc(Oc2cccnc2)c1)c1ccc(F)cc1,5
12,COc1ccc(CN2CCC(C(=O)NCCCN3CCOCC3)CC2)c(OC)c1,9
13,CC(=O)N[C@@H]1CN(Cc2nccn2Cc2ccccc2)C[C@H]1c1nccn1C,12
14,Cc1c(C(=O)N2CC[C@H](CC(C)(C)C)C2(C)C)nnn1-c1cnn(C)c1,-9
15,Cc1ccc(NS(=O)(=O)c2ccc(NC(=O)CN(c3cc(Cl)ccc3C)S(C)(=O)=O)cc2)cc1C,-13
16,Cc1ccc(S(=O)(=O)CC(=O)NC(C)(C)C)cc1,5
17,Cc1cc(NC(=O)C(=O)NC2CC(C)CC(C)(C)C2)n(-c2nc3c(c(=O)[nH]2)CCC3)n1 (centres undefined),84
18,O=C(NC1=NN2C(=NC(c3ccc(Cl)cc3)=C[C@H]2c2ccc(F)cc2)N1)c1ccc(Cl)cc1,13
19,Cc1ccc(-c2ccnc3c(C(=O)NC4CC4)cnn23)cc1C,4
20,CCc1c(C(=O)NCc2ccc(CN3CC(C)OC(C)C3)cc2)[nH]c(C)c1C(C)=O (centres undefined),-27
21,Cc1ccccc1C(=O)NCc1nn(C2CCCC2)c2c1COCC2,6
22,CCOC(=O)[C@@H]1C(=O)Nc2cc(OC)ccc21,9
23,O=C(Nc1ccc(Cl)c(Cl)c1)Nc1ccc(Cl)cc1NC(=O)Nc1ccc(Cl)c(Cl)c1,65
24,O=S(=O)(c1ccc(F)c(Cl)c1)N1CC[C@H](Oc2ccncc2Cl)C1,89
25,COC(=O)c1ncn2c1C(=O)N(Cc1ccccc1OC)[C@](C)(C(=O)NC1CCCCC1)C2,11

row,SMILES,% Inhibition [%]
1,O=C(Nc1ccc2c(c1)cc(C(=O)Nc1ccc(C(F)(F)F)cc1)n2Cc1cccc(F)c1)c1ccccc1Cl,-25
2,COc1ccc(OCC(=O)Nc2ccc(N3CCn4c(nc5cc(Cl)ccc54)C3)cc2OC)cc1,-5
3,O=C(NCCCc1ccccc1)[C@H]1CCCN(c2nc3ccccc3[nH]2)C1,-4
4,COc1ccc(NC(=O)c2nc(Nc3ccccc3)c3ccccc3n2)cc1,7
5,CCCN1CCN(S(=O)(=O)c2cccc3nonc23)CC1,11
6,N#Cc1cc(S(=O)(=O)NCCN(C2CC2)S(=O)(=O)c2ccc(Cl)c(C#N)c2)ccc1Cl,86
7,CS(=O)(=O)CC1(CC(=O)N[C@H](c2ccccc2)C2CCC2)CC1,11
8,COc1ccc(-c2cc(C(=O)NC3CCN(C(C)C)CC3)c3ccccc3n2)cc1OC,-18
9,Cc1cc(C)n(C(=O)CNC(=O)c2ccccn2)n1,14
10,COc1ccc(NC(=O)N2C[C@@H]3C[C@H](NS(=O)(=O)c4ccccc4)[C@H]2C3)c(C)c1,3
11,Cc1nn(-c2ccccc2)c2nc(Cc3ccccc3)nc(N3CCCN(C(=O)NC4CCCCC4)CC3)c12,8
12,CCCN1CCN(CCCNC(=O)c2ccc(Cl)c(-n3c(C)nc4cccnc43)c2)CC1,13
13,Cc1cccc([C@@H](NC(=O)Nc2ncco2)C(F)(F)F)c1,-15
14,Cc1ccc(C(=O)N(Cc2cccc(F)c2)c2ccc(CC(=O)N[C@@H](C)c3ccccc3)cc2)cc1,89
15,CC(C)(NC(=O)CC1(O)CCCCC1)C(=O)Nc1ccccc1,5
16,COc1ccc2c(c1)OC13CCN(C)CC1C2C(C(=O)c1ccccc1OC)C(=O)N3 (centres undefined),10
17,COCCN(CC1CN(Cc2ccccc2OC)CC1c1ccccc1OC)C(=O)COC (centres undefined),0
18,CC(C)(C)CC(C)(C)NC(=O)c1ccc2nc(N3C(=O)CCC3=O)sc2c1,9
19,Clc1cc(CN2CC[C@@]3(CCCOC3)C2)ccc1OCCN1CCOCC1,11
20,Cc1cc(C(=O)Nc2nc(-c3ccc4c(c3)CCC4)n[nH]2)no1,7
21,CN(C)c1nc(N)cc(-c2cccc3cccnc23)n1,55
22,Cc1cc(CS(=O)(=O)[C@@H](C)C(=O)NCC(C)C)on1,12
23,Cc1ccccc1CN(Cc1ccccn1)Cc1ccnn1C,-5
24,CCCCCc1c(C)nc2[nH]n(-c3ccccc3)c(=O)c2c1O,-22
